# Measured values taken from PubChem BioAssay.
# Values without a mark were called inactive. For some assays here: Results with a measured potency or affinity are listed apart. Active and inactive are the calls of the source. Unless noted, how the calls were made is not given here.
# Experiments:
# [1] = antimalarial activity against Dd2 strain (AID 2302;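 active means growth inhibition above 50% at the single 2 µM test dose, taken to imply half-maximal potency below 2 µM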;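 further: 0% = DMSO untreated growth and 100% = chloroquine plus artemisinin killed control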); conditions: P. falciparum Dd2 in RBCs, LDH growth readout, 72 h; at 2 µM; hits give high values
# [2] = HepG2 cytotoxicity, primary screen, cytotoxicity control for P. falciparum antimalarial project, cell-based, ATP luminescence (AID 2303;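 active means inhibition above 50%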;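 further: 0% = DMSO wells and 100% = digitonin-killed cells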); conditions: HepG2 viability, 24-48 h, at 10 µM, hits give high values
# [3] = biological target: L-lactate dehydrogenase (Plasmodium falciparum (isolate CDC / Honduras)) (UniProt Q27743); test: PfLDH activity inhibition – cell lysate, 3D7 strain, counter-screen for P. falciparum growth inhibition project (AID 2304);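 further: 0% = vehicle and 100% = reference inhibitor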; conditions: P. falciparum 3D7 crude extract, LDH APAD/NBT absorbance; at 2 µM; hits give high values
# [4] = inhibition of 3D7 malaria parasite growth – strain 3D7 (AID 2306);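 further: 0% = DMSO wells and 100% = chloroquine plus artemisinin control wells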; conditions: P. falciparum 3D7 erythrocytic growth, LDH absorbance, 72 h; at 2 µM; hits give high values
# [5] = biological target: Calcium-dependent protein kinase 1 (Plasmodium falciparum (isolate 3D7)) (UniProt P62344); test: PfCDPK1 kinase inhibitors, biochemical, TCAMS library (AID 1159585; cut-off not given, nearly all actives have IC50 up to about 0.98 µM;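 further: inhibitors leave more ATP so luminescence rises with inhibition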); conditions: recombinant PfCDPK1, Kinase-Glo ATP depletion luminescence
# [6] = biological target: Plasmodium falciparum protein kinase 6 (PK6, PF3D7_1337100) (UniProt Q8IDW1); test: PfPK6 kinase inhibitors, biochemical, TCAMS library (AID 1159586); conditions: recombinant PfPK6, Kinase-Glo ATP depletion luminescence
# [7] = biological target: Protein kinase 7 (PK7), Plasmodium falciparum 3D7 (PF3D7_0213400) (UniProt Q7YTF7); test: inhibition of Plasmodium PK7 catalytic activity – biochemical, TCAMS antimalarial set, Kinase-Glo luminescence (AID 1159587); conditions: recombinant PfPK7, Kinase-Glo ATP depletion luminescence
# [8] = biological target: Calcium-dependent protein kinase 4 (Plasmodium falciparum (isolate 3D7)) (UniProt Q8IBS5); test: PfCDPK4 kinase inhibitors, biochemical, TCAMS library (AID 1159588; cut-off not given, nearly all actives have IC50 up to about 0.91 µM); conditions: recombinant PfCDPK4, Kinase-Glo ATP depletion luminescence
# Chain of Calcium-dependent protein kinase 4 (Plasmodium falciparum (isolate 3D7)) (Q8IBS5 whole entry, looked up): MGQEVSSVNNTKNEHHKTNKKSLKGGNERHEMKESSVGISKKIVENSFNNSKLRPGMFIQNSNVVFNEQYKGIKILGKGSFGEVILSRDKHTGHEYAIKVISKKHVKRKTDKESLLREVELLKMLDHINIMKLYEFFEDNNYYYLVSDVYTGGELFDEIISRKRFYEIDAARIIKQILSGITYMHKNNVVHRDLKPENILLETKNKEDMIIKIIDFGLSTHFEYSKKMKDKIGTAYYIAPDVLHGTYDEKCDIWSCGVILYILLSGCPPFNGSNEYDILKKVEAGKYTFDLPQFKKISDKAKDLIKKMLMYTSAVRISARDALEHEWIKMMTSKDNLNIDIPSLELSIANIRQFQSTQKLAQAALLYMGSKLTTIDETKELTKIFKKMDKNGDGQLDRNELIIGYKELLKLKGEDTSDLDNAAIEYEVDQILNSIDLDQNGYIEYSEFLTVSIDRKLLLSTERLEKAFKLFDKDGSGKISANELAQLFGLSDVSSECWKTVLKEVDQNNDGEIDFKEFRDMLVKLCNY
# Chain of Plasmodium falciparum protein kinase 6 (PK6, PF3D7_1337100) (Q8IDW1 1-305): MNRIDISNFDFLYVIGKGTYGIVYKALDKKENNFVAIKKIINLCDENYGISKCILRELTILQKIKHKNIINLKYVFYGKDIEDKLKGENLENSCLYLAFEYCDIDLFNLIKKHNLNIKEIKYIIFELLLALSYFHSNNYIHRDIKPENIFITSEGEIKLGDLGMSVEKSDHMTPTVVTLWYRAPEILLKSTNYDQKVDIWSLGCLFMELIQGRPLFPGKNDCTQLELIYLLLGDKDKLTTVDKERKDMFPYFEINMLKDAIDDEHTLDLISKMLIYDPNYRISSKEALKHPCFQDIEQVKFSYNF
# Chain of Protein kinase 7 (PK7), Plasmodium falciparum 3D7 (PF3D7_0213400) (Q7YTF7 1-343): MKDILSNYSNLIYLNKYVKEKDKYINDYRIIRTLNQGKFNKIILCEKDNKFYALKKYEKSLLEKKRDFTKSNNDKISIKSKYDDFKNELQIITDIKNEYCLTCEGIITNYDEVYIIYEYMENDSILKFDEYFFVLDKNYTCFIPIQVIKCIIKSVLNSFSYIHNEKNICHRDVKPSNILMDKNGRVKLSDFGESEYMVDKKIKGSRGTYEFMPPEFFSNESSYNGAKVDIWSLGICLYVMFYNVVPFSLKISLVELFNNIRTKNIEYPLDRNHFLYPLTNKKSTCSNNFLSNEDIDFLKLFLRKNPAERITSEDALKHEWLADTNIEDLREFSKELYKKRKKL
# Chain of Calcium-dependent protein kinase 1 (Plasmodium falciparum (isolate 3D7)) (P62344 whole entry, looked up): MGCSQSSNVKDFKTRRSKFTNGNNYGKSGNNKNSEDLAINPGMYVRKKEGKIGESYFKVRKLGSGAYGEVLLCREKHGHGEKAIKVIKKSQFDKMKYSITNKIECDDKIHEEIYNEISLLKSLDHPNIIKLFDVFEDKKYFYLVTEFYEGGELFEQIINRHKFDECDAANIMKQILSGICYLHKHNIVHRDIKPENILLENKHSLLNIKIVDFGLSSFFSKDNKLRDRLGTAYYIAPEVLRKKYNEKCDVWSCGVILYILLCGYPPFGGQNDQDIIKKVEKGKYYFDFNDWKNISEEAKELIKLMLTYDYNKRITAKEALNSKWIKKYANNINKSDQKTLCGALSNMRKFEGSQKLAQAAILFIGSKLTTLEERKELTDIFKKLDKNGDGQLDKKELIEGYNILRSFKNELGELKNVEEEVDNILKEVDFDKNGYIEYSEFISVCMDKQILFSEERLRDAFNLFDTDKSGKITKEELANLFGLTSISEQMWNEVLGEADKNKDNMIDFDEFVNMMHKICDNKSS
# Chain of L-lactate dehydrogenase (Plasmodium falciparum (isolate CDC / Honduras)) (Q27743 whole entry, looked up): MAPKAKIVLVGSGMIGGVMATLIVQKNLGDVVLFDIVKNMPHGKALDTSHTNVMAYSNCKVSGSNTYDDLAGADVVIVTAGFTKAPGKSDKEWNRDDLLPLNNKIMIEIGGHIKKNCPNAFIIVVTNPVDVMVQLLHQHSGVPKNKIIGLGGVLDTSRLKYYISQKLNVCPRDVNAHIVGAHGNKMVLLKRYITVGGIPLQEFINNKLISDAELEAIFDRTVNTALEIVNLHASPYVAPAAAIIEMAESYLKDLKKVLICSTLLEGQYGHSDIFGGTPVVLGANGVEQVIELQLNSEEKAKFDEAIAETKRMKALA
Structure (SMILES),growth inhibition [1],inhibition [2],inhibition [3] [%],growth inhibition [4],outcome [5],outcome [6],outcome [7],outcome [8]
CN(C)CCCNc1ccnc2cc(Cl)ccc12,100% (active),10%,4,100% (active),inactive,inactive,inactive,inactive
Cc1ccc(CN2CCN(Cc3cccc(NC(=O)c4ccc5ccccc5c4)c3)CC2)cc1C,23%,62% (active),-4,89% (active),inactive,inactive,inactive,inactive
O=C(Nc1ccc(OC2CCN(Cc3ccc(F)cc3)C2)c(Cl)c1)c1ccccc1 (stereo unspecified),86% (active),11%,0,91% (active),inactive,inactive,inactive,inactive
CC(=O)Nc1nnc(SCc2c(C)cc(C(C)(C)C)cc2C)s1,91% (active),3%,-4,98% (active),inactive,inactive,inactive,inactive
COc1ccc(-c2ccc(NC(=O)c3cccc(Cl)c3)c(F)c2)cc1CN1CCCN(C)CC1,42%,43%,0,100% (active),inactive,inactive,inactive,inactive
Cc1ccc(C(NC(=O)c2ccccc2)c2ccc3cccnc3c2O)cc1 (stereo unspecified),72% (active),53% (active),7,92% (active),inactive,inactive,inactive,inactive
Cc1[nH]c(C)c(-c2ccc(OCc3ccc(OC(F)(F)F)cc3)nc2)c(=O)c1Cl,96% (active),3%,-3,98% (active),inactive,inactive,inactive,inactive
NC(=O)Nc1ccc2cn[nH]c2c1,-2%,4%,-3,97% (active),inactive,inactive,inactive,inactive
c1ccc(Oc2ccc(Nc3nc(NCCc4cnc[nH]4)nc(NC4CCCC4)n3)cc2)cc1,23%,-5%,6,97% (active),inactive,inactive,inactive,inactive
Cn1nccc1C(=O)NCCNCc1cccc(-c2ccc(-c3nc4ccc(C(F)(F)F)cc4[nH]3)cc2)c1,98% (active),51% (active),-1,102% (active),inactive,inactive,inactive,inactive
COc1cc(Cc2cnc(N)nc2N)ccc1OCc1ccc(-c2csnn2)cc1,-2%,33%,-4,97% (active),inactive,inactive,inactive,inactive
O=C(C=Cc1ccc(Cl)c(Cl)c1)NCCCCCN1CCCC(CCCNS(=O)(=O)c2cccc(C(F)(F)F)c2)C1 (stereo unspecified),33%,81% (active),-3,94% (active),inactive,inactive,inactive,inactive
O=C(c1ccc([N+](=O)[O-])o1)N1CCN(c2nc3c(Cl)cccc3s2)CC1,87% (active),-12%,6,91% (active),inactive,inactive,inactive,inactive
CCCNC(=O)Nc1cc2cc(-c3cccc(CN4CCCCC4)c3)ccc2n2c(C)nnc12,50% (active),60% (active),0,100% (active),inactive,inactive,inactive,inactive
O=C(Nc1cccc(-c2ccc(-c3nc4ccc(F)cc4[nH]3)s2)c1)c1cccnc1,72% (active),46%,-5,100% (active),inactive,inactive,inactive,inactive
COc1ccc2nccc([C@@H](O)CN3CCC(NCc4cc5ccc(Cl)cc5[nH]4)CC3)c2c1,61% (active),30%,4,99% (active),inactive,inactive,inactive,inactive
CC(=O)Nc1cccc(C(=O)Nc2cccc(-c3ccc(-c4nc5c(C)cccc5[nH]4)cc3)c2)c1,12%,29%,-1,95% (active),inactive,inactive,inactive,inactive
Nc1nc(N)c2cc(C(F)(F)F)ccc2n1,1%,8%,-3,80% (active),inactive,inactive,inactive,inactive
CC(C)CCNC(=O)C1Cc2c([nH]c3cc(Cl)ccc23)C2(CCN(CCc3ccccc3)CC2)N1 (stereo unspecified),55% (active),17%,5,103% (active),inactive,inactive,inactive,inactive

Structure (SMILES),growth inhibition [1],inhibition [2],inhibition [3] [%],growth inhibition [4],outcome [5],outcome [6],outcome [7],outcome [8]
COc1ccc(CNC2CCN(C)CC2)cc1-c1ccc(S(=O)(=O)NCCc2ccccn2)cc1,17%,13%,-5,93% (active),inactive,inactive,inactive,inactive
CCN(CCCN1CCCC1)c1cc(C)nc(Nc2ccc(Cl)cc2)n1,12%,5%,1,100% (active),inactive,inactive,inactive,inactive
Cc1[nH]c(C)c(-c2ccc(/C=C/c3ccccn3)cc2)c(=O)c1Cl,96% (active),-9%,-2,97% (active),inactive,inactive,inactive,inactive
Nc1c2c(nc3ccc(C(=O)Nc4ccc(Br)cc4)cc13)CCCC2,99% (active),40%,1,102% (active),inactive,inactive,inactive,inactive
O=C(CCc1ccccc1)N[C@H](Cc1c[nH]c2ccccc12)C(=O)N1CCC(NCc2ccc3c(c2)Cc2ccccc2-3)CC1,8%,53% (active),-6,92% (active),inactive,inactive,inactive,inactive
Clc1cc(Nc2ccnc3ccc(Br)cc23)ccc1Oc1ccc(Cl)c2ccccc12,86% (active),6%,3,99% (active),inactive,inactive,inactive,inactive
Cc1noc(C)c1-c1ccc2c(Nc3ccccc3C(C)(C)C)c(C(=O)NCc3cccc4ccccc34)cnc2c1,64% (active),4%,-2,96% (active),inactive,inactive,inactive,inactive
CN1CCC(Oc2ccc(CN3CC[C@H](NC(=O)c4ccc(Cl)c(F)c4)C3)c3ccccc23)C1 (stereo partly specified),65% (active),51% (active),3,101% (active),inactive,inactive,inactive,inactive
Fc1cccc(Nc2nc(NCc3ccc(OCc4ccccc4)cc3)nc(Nc3cccc(F)c3)n2)c1,14%,5%,1,84% (active),inactive,inactive,inactive,inactive
COc1ccc2nccc([C@@H](O)CN3CCC(NC(=O)/C=C/c4cc([N+](=O)[O-])ccc4OC)CC3)c2c1,76% (active),12%,-1,99% (active),inactive,inactive,inactive,inactive
O=C(NCCN1CCCC1)c1cccc(-c2ccc(-c3nc4ccccc4[nH]3)cc2)c1,36%,20%,0,100% (active),inactive,inactive,inactive,inactive
COc1cc(C(=O)NC2CCN(Cc3ccccc3)CC2)ccc1-c1nc2c(Cl)cc(C(F)(F)F)cc2[nH]1,56% (active),7%,1,103% (active),inactive,inactive,inactive,inactive
O=C(Nc1cccc(C(F)(F)F)c1)Nc1ccc(F)c([N+](=O)[O-])c1,100% (active),43%,-4,101% (active),inactive,inactive,inactive,inactive
CN1CCCN(c2ccnc3cc4c(cc23)N(C(=O)c2ccc(C(F)(F)F)cc2)CC4)CC1,63% (active),10%,1,101% (active),inactive,inactive,inactive,inactive
c1ccc(CN2CCC(NCc3ccc(-c4cccc(CNC5CCCC5)c4)cc3)CC2)cc1,100% (active),55% (active),-8,101% (active),inactive,inactive,inactive,inactive
CCCC(CNCc1ccccc1)CNc1cc(=O)c2ccccc2[nH]1 (stereo unspecified),21%,2%,3,86% (active),inactive,inactive,inactive,inactive
CN1CCN(Cc2nc(-c3ccc4c(Nc5ccc(Oc6ccccc6)cc5)ccnc4c3)cs2)CC1,99% (active),15%,0,100% (active),inactive,inactive,inactive,inactive
N/C(=N\c1ncccn1)Nc1cccc(Cc2ccccc2)n1,34%,51% (active),-2,90% (active),inactive,inactive,inactive,inactive
